A selection: hits, their analogues and other compounds. The true share with any hit is near 5.2%.
SKN-1 block – blocks SKN-1 activity in C. elegans. C. elegans VP596 Pgst-4::GFP/RFP ratio, acrylamide-induced, 24 h. inhibition, % at 21.8 µM. 360,000 compounds, 0.49% hits. AID 624304;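 active = interference check ratio from 0.5 to 1.5 plus GFP to RFP signal ratio inhibition reaching or exceeding a fixed threshold, cut at about 30% in these data, passing the limit was not always enough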
esBAF inh – blocks esBAF chromatin remodeling in mouse ES cells | reporter increase, % at 12.5 µM | Bmi1-luciferase knock-in reporter, 24 h; 100% = twice the neutral-well signal | 350,000 compounds, 2% hits; in the data active = activation above about 40%;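 note: 0% = median of the plate's neutral control wells and 100% = double that signal; a rise in the Bmi1 reporter signal indicates esBAF inhibition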
SMARCA2 act – activators of SMARCA2 function | 370,000 compounds, 1% hits | MG213 cells, MMTV-luciferase reporter, dexamethasone, overnight | activation, % at 9.1 µM; in the data active = activation above about 7.8%;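 note: 0% = vehicle wells and 100% = reference activator wells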
NadD block – inhibitors of Staphylococcus aureus NadD. purified NadD enzyme, colorimetric absorbance read-out. inhibition, % at 20 µM. 360,000 compounds, 0.78% hits; in the data active = inhibition above about 26%
NR3A LBD binder – modulators (binders) of human NR3A ligand-binding domain; 340,000 compounds, 2.5% hits; NR3A LBD differential scanning fluorimetry, Tm shift; 0% = protein alone, 100% = glycine-bound protein; AID 1259313; Tm shift relative to glycine control, % at 25 µM;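 active = melting temperature shift of at least 10% of the positive control shift, at one fixed dose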
Vif imaging – inhibitors of HIV Vif; HEK293T cells, Vif self-association by quenched fluorescence, imaging, 24 h; inhibition, % at 7.49 µM; 340,000 compounds, 0.35% hits; AID 602346; in the data active = inhibition above about 50%, passing the limit was not always enough
The depositor's hits bear a star.

Screening COc1cccc(S(=O)(=O)Nc2ccc3c(c2)OC[C@@H](C)NC[C@H](C)[C@H](OC)CN(C)C3=O)c1 returned esBAF inh 1.
Screening CCN(Cc1ccncc1)C(=O)c1cc(COc2ccc(OC)cc2Cl)on1 returned SKN-1 block 15, esBAF inh 72*, SMARCA2 act 0, NadD block -7, NR3A LBD binder -2 and Vif imaging 0.
`CCC(=O)Nc1ccc2c(c1)OC[C@H](C)N(CC1CCOCC1)C[C@H](C)[C@H](OC)CN(C)C2=O` gave esBAF inh -4.
CCCNC(=O)[C@H]1[C@H](CO)[C@H]2Cn3c(ccc(/C=C/c4ccccc4)c3=O)[C@@H]1N2C(=O)c1ccccc1 was read as esBAF inh -8.
For Cc1ccc(S(=O)(=O)N(C)C[C@H]2Oc3ccc(NC(=O)Cc4ccccc4)cc3CC(=O)N([C@H](C)CO)C[C@H]2C)cc1 the results were esBAF inh -7.
For O=[N+]([O-])c1ccccc1S(=O)(=O)Nc1nc2ccccc2s1 the results were SKN-1 block 8, esBAF inh 2, SMARCA2 act -2, NadD block 1, NR3A LBD binder -14 and Vif imaging -1.
Screening N#CC(C#N)=NNc1ccc(S(=O)(=O)N2CCCCC2)cc1 returned SKN-1 block 0, SMARCA2 act -7, NadD block 5, NR3A LBD binder 12* and Vif imaging 4.
C[C@@H]1CN([C@H](C)CO)C(=O)c2cc(NS(=O)(=O)c3cn(C)cn3)ccc2O[C@H]1CN(C)S(=O)(=O)c1ccccc1 was read as esBAF inh 0.
C[C@@H]1CN([C@@H](C)CO)C(=O)c2cc(C3=CCCC3)cnc2O[C@@H]1CN(C)Cc1ccccc1C(=O)O was read as esBAF inh -6.
Screening COc1ccc(/C=C2\CC/C(=C\c3ccc(OC)c(OC)c3)C2=O)cc1OC returned SKN-1 block 7, esBAF inh 2, SMARCA2 act -1, NadD block -7, NR3A LBD binder 16* and Vif imaging -3.
`COc1ccc(NC(=O)Nc2cccc(OC)c2)cc1` gave SKN-1 block -2, esBAF inh 37, SMARCA2 act 6, NadD block -2, NR3A LBD binder 25* and Vif imaging 2.
`CCOC(=O)c1cn(CC)c2cc(N3CCCCC3)c(F)cc2c1=O` gave SKN-1 block -1, SMARCA2 act -4, NadD block 1, NR3A LBD binder 0 and Vif imaging 7.
`O=C(Nc1ccccc1Cl)c1ccc(C(=O)Nc2ccccc2Cl)cc1` gave SKN-1 block -10, SMARCA2 act -6, NadD block 6, NR3A LBD binder 1 and Vif imaging 6.
`COC(=O)CCc1sc(Nc2ccccc2)nc1-c1ccc(OC)cc1` gave SKN-1 block 0, SMARCA2 act 9.7*, NadD block 0, NR3A LBD binder -11 and Vif imaging -1.
`O=C(Nc1ccc(NC(=O)c2ccco2)c(Cl)c1)c1ccc2c(c1)OCCO2` gave SKN-1 block 6, esBAF inh 8, SMARCA2 act 2, NadD block -14, NR3A LBD binder 31* and Vif imaging -15.
For O=C(Nc1cc(S(=O)(=O)N2CCOCC2)ccc1O)c1ccc(NS(=O)(=O)c2ccc(Cl)s2)cc1 the results were SKN-1 block -7, SMARCA2 act -2, NadD block -2, NR3A LBD binder 19* and Vif imaging 1.
Screening C[C@@H]1CN([C@H](C)CO)C(=O)c2cc(NC(=O)C3CC3)ccc2O[C@@H]1CN(C)S(=O)(=O)c1cccs1 returned esBAF inh -3.
Screening Nc1cc(-c2ccc(Cl)cc2)nn1S(=O)(=O)c1cccc2nsnc12 returned SKN-1 block -4, esBAF inh -11, SMARCA2 act -1, NadD block -8, NR3A LBD binder 19* and Vif imaging -8.
O=C(NNC(=O)c1ccc(Cl)cc1Cl)c1ccncc1 was read as SKN-1 block -9, SMARCA2 act -2, NadD block 3, NR3A LBD binder 2 and Vif imaging 2.
O=C(Nc1ccc(NC(=O)c2ccco2)cc1)c1ccc2c(c1)OCO2 was read as SKN-1 block -9, esBAF inh -7, SMARCA2 act 0, NadD block 3, NR3A LBD binder 12* and Vif imaging -8.
Screening COCC#Cc1cnc2c(c1)C(=O)N([C@@H](C)CO)C[C@@H](C)[C@@H](CN(C)C(=O)Nc1cc(F)ccc1F)O2 returned esBAF inh -3.
For CCOc1cccc(C(=O)NC(=S)Nc2cccc(C)c2)c1 the results were SKN-1 block -12, esBAF inh 42*, SMARCA2 act 0, NadD block -9, NR3A LBD binder -9 and Vif imaging 0.
Screening Cc1nc(-c2ccccc2)nc2[nH]c(C(C)C)cc(=O)c12 returned SKN-1 block 6, esBAF inh -5, SMARCA2 act -2, NadD block 1, NR3A LBD binder 0 and Vif imaging -12.
Oc1[nH]c2ccc(Br)cc2c1N=Nc1ccc(F)cc1 was read as SKN-1 block 5, esBAF inh 1, SMARCA2 act 4, NadD block 3, NR3A LBD binder 30* and Vif imaging -17.
`CC[C@H](C)[C@H](NS(=O)(=O)c1ccc(C)cc1)C(=O)N1CCC(C(=O)N[C@H](C(=O)O)C(C)C)CC1` gave SKN-1 block 7, NadD block 1, NR3A LBD binder -1 and Vif imaging -15.
Screening Fc1ccc(-c2csc(N3CCSCC3)n2)cc1 returned SKN-1 block 41*, esBAF inh 46*, SMARCA2 act 6, NadD block -6, NR3A LBD binder 6 and Vif imaging -5.
For CCOC(=O)c1c(C)oc2c1c(C(c1cccnc1)N1CCOCC1)c(O)c1ccccc12 (stereo not given) the results were SKN-1 block -12, esBAF inh 69*, SMARCA2 act 8, NadD block -9, NR3A LBD binder 2 and Vif imaging -3.
COc1ccc(-c2ccc3n(c2=O)C[C@H]2[C@H](CO)[C@@H](C(=O)N(C)C)[C@@H]3N2Cc2ccncc2)cc1 was read as esBAF inh -2.
For C[C@H]1CN([C@@H](C)CO)C(=O)c2cccc(NC(=O)c3ccc(-c4nccs4)cc3)c2O[C@@H]1CN(C)C(=O)Nc1ccc2c(c1)OCO2 the results were esBAF inh 6.
`C[C@H](O)C#Cc1cnc2c(c1)C(=O)N([C@H](C)CO)C[C@H](C)[C@@H](CN(C)C(=O)c1ccc(F)cc1)O2` gave esBAF inh -4.
O=C(CCCc1cccs1)Nc1nc2c(s1)CCCC2 was read as SKN-1 block 2, esBAF inh 53*, SMARCA2 act 3, NadD block 2, NR3A LBD binder 0 and Vif imaging -3.
